TRPM1 prom inh: MITF TRPM1 promoter inhibition in SK-MEL-5 cells; AID 488899; 330,000 compounds, 0.83% hits; inhibition, % at 12.5 µM; SK-MEL-5 TRPM1 promoter luciferase, 24 h;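 active = mean inhibition across replicates of 60% or more, whatever share of single replicates reaches that level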
HIF-2a inh: blocks HIF-2a reporter activity. 786-0 RCC cells HIF-2a reporter, luciferase luminescence, overnight. 360,000 compounds, 0.72% hits. inhibition, % at 18.8 µM;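 active = inhibition of the luminescence signal of 40% or more relative to plate controls, in a single-dose primary screen at 18.75 µM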
ABHD5-PLIN5 inh: blocks binding of human ABHD5 to perilipin-5; Q00G26+Q8WTS1; 360,000 compounds, 0.78% hits; inhibition, % at 4 µM; Split G. princeps luciferase complementation, luminescence, 4 h;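 active = inhibition above the mean inhibition across every tested compound plus 3 SD, cut at about 22% in these data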;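 also: 0% = DMSO only wells and the 100% control is not disclosed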
Target sequence (Q00G26 whole entry, looked up): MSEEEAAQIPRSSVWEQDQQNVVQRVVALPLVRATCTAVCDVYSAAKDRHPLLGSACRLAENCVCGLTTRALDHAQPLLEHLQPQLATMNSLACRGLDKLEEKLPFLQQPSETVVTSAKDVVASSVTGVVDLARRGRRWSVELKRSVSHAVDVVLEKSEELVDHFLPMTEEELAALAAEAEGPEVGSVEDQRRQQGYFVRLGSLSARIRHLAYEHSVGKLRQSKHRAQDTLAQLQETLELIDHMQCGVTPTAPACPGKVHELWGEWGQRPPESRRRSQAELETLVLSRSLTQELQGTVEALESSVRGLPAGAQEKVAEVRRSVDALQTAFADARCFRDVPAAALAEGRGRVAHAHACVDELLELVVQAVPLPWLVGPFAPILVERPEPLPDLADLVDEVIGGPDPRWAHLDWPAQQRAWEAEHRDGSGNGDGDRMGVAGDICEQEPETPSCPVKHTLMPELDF
Target sequence (Q8WTS1 whole entry, looked up): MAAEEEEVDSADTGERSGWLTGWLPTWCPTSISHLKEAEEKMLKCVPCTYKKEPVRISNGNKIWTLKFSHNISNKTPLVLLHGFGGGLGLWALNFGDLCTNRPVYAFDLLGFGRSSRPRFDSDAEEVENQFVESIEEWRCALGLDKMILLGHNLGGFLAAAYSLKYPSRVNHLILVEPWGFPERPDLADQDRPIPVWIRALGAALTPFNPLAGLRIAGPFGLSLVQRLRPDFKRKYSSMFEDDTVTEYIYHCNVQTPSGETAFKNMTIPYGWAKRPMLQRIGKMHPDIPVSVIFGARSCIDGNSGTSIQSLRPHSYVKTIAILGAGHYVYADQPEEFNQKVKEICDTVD
CF NFkB inh: inhibitors of cystic fibrosis induced NF-kB | AID 588850 | inhibition, % at 5 µM | 360,000 compounds, 0.86% hits | KKLEB NF-kB-GFP reporter, PAF-induced, GFP fluorescence overnight;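 active = at least 50% inhibition at 5 µM, scaled per plate between neutral and stimulator controls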;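 also: PAF is a Pseudomonas aeruginosa culture filtrate used as stimulus; plate controls were PAF-stimulated DMSO wells for no effect and unstimulated DMSO wells for full effect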
Peg3 prom inh: reduces Peg3 promoter-driven luciferase expression in HeLa; HeLa PEG-Prom luciferase reporter, luminescence, overnight; inhibition, % at 20 µM; 360,000 compounds, 1.7% hits; AID 588405;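 active = inhibition of at least 50% at 20 µM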
KKLEB tox: CF airway cell cytotoxicity counter-screen. KKLEB CF airway cells viability, ATPlite luminescence, overnight; hits give low values; cells stimulated with P. aeruginosa culture filtrate. activity change (cytotoxicity), % at 5 µM. 360,000 compounds, 0.36% hits. AID 602141;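 active = corrected activity change at or below -50% at 5 µM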
The depositor's hits bear a star; nt = no result shown. Shown are actives, neighbours in structure and some others; about 3.1% of the full set was active somewhere.

SMILES	TRPM1 prom inh	HIF-2a inh	ABHD5-PLIN5 inh	CF NFkB inh	Peg3 prom inh	KKLEB tox
CSCCC(c1nnnn1C(C)(C)C)N1CCC2(CC1)C(=O)NCN2c1ccccc1 (configuration not stated)	nt	12	2	-1	5	-6
C[C@]12C[C@H](O)[C@@H](O)CC1=CCC1C2CC[C@@]2(C)C1CC[C@@H]2O (some centres not stated)	12	-2	-2	3	2	-15
CC1CC(C)CN(C(=O)COC(=O)c2cn(C)c3ccccc23)C1 (configuration not stated)	-1	15	-1	24	13	-18
CC(C)(O)/C=C/C(=O)[C@](C)(O)C1[C@H](O)C[C@@]2(C)C3CC=C4C(C[C@H](O)[C@@H](O)C4(C)C)[C@]3(C)C(=O)C[C@]12C (some centres not stated)	71*	30	12	71*	61*	-75*
CCN(CC)c1ccc(CNCCc2ccc(F)cc2)cc1	0	21	6	8	64*	-8
CN1C(=O)C(C)(C2=CCCCC2)C(=O)NC1=S (configuration not stated)	3	5	-8	-8	93*	2
CCOc1ccc(Cl)cc1CNCCc1ccccc1F	-5	4	-2	-2	74*	9
C[N+](C)(C)Cc1ccccc1	-4	0	-1	-10	11	-44
N#CCCn1cc(C(=O)O)c(-c2cccc([N+](=O)[O-])c2)n1	1	7	0	8	6	0
Nc1ccc2ccc3cccc[n+]3c2c1	-10	6	-1	-23	20	10
C=C1[C@@H](OC(C)=O)[C@]23C[C@@H]1[C@@H](OC(C)=O)CC2[C@]12C4C[C@H]3[C@H]1N(CC)C[C@]4(C)CC[C@@H]2O (some centres not stated)	nt	14	2	-24	0	-1
N#CC(C#N)=Cc1ccc(O)c(O)c1	2	-4	1	-25	-7	12
CN1C(=O)NC(=O)C(C)(C2=CCCCC2)C1=O (configuration not stated)	-96	-270	0	-7	-376	17
CN1CCN(c2nc3ccccn3c(=O)c2C=C2C(=O)N(C)C(=O)N(C)C2=O)CC1	2	14	23*	12	20	-25
c1ccc2c(N3CCNCC3)cccc2c1	-1	-11	6	-9	-14	0
C[N+](C)(C)CC(=O)O	-2	-7	1	-12	10	-10
C[n+]1c(-c2ccccc2)c2cc(N)ccc2c2ccc(N)cc21	62*	27	-19	-8	74*	-9
CN1CCN(S(=O)(=O)c2cnc(Cl)c(Br)c2)CC1	8	11	0	-3	-2	0
Oc1ccc(CCNCc2cc3c(cc2Br)OCO3)cc1	nt	9	2	-53	0	-7
CCOC(=O)c1cc2c(cn1)[C@H](CCO)NC2	2	2	6	2	-14	6
C[C@]12CCC3C(CCC4=CC(O)CC[C@@]43/C=N/O)C1(O)CCC2C1=CC(=O)OC1 (some centres not stated)	86*	31	-2	81*	105*	-62*
Cc1cccc(CCNCc2cc3cccc(C)c3[nH]c2=O)c1	3	19	-5	-16	7	-9
Cc1ccc(-c2cc(-c3ccc(C)cc3)[n+](C)o2)cc1	63*	-7	3	5	3	0
CN1CCN(Cc2cn(C)c3ccccc23)CC1CCO (configuration not stated)	-9	17	1	-17	-36	6
COC1CCC(OC2CC(C3(C)CCC4(CC(O)C(C)C(C(C)/C=C(\C)C(=O)C(C)CC(C)C(=O)O)O4)O3)OC3(OC(C4OC(O)(CO)C(C)CC4C)CC3C)C2C)OC1C (configuration not stated)	84*	74*	0	82*	98*	-75*
